Data: PubChem BioAssay AID1159580 (chemical genetic matrix, 2015)
Several values for one entry are separate records, joined by “and”; a condition that tells them apart may be missing. Equal values may be shown once. Screen size: about 5,500 compounds; about 2,000 (36%) were called active. Not shown: some 18% with an inconclusive outcome. No stated cut-off is given here; in the data, active means normalized growth mostly below about 0.91 (no sharp cut-off); inconclusive means no clear call, values can overlap the other calls; inactive means mostly above about 0.92. The list shows a part of the results.

Experiment: chemical genetic growth profiling, strain panel (AID 1159580);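 further: tested at 20 µM; growth read once vehicle control cultures reached saturation at 30 °C; 1 = growth at the plate median or of vehicle wells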
Details: S. cerevisiae deletion strains, growth OD

Measured: normalized growth

O=C(O)c1cc(=O)c2cccc(O)c2[nH]1
inactive: locus YAL013W, strain DEP1, stronger effect = lower value 0.999 | locus YAL021C, strain ccr4, stronger effect = lower value 0.995 | locus YAL026C, strain drs2, stronger effect = lower value 1.03 | locus YAL030W, strain snc1, stronger effect = lower value 1.01 | locus YBL061C, strain skt5, stronger effect = lower value 1.02 | locus YBR009C, strain hhf1, stronger effect = lower value 1 | locus YBR021W, strain FUR4, stronger effect = lower value 1.03 | locus YBR023C, strain chs3, stronger effect = lower value 1.03 | locus YBR171W, strain sec66, stronger effect = lower value 1.03 | locus YBR229C, strain ROT2, stronger effect = lower value 0.999 | locus YBR231C, strain swc5, stronger effect = lower value 1.01 | locus YBR279W, strain paf1, stronger effect = lower value 0.984 | locus YCL011C, strain gbp2, stronger effect = lower value 1.02 | locus YCL016C, strain dcc1, stronger effect = lower value 1.05 | locus YCL029C, strain bik1, stronger effect = lower value 0.953 | locus YCL061C, strain MRC1, stronger effect = lower value 1.02 | locus YCL069W, strain vba3, stronger effect = lower value 1.01 | locus YCR088W, strain abp1, stronger effect = lower value 1.02 | locus YDL005C, strain med2, stronger effect = lower value 1.01 | locus YDL035C, strain GPR1, stronger effect = lower value 1.02 | locus YDL040C, strain nat1, stronger effect = lower value 1 | locus YDL074C, strain BRE1, stronger effect = lower value 0.995 | locus YDL101C, strain DUN1, stronger effect = lower value 0.988 | locus YDL134C, strain PPH21, stronger effect = lower value 1.01 | locus YDL185W, strain tfp1, stronger effect = lower value 0.959 | locus YDL192W, strain arf1, stronger effect = lower value 0.985 | locus YDR001C, strain nth1, stronger effect = lower value 1.01 | locus YDR069C, strain doa4, stronger effect = lower value 1.03 | locus YDR101C, strain arx1, stronger effect = lower value 0.977 | locus YDR137W, strain rgp1, stronger effect = lower value 1.01 | locus YDR150W, strain NUM1, stronger effect = lower value 0.97 | locus YDR159W, strain sac3, stronger effect = lower value 0.981 | locus YDR162C, strain NBP2, stronger effect = lower value 1 | locus YDR195W, strain ref2 1 | locus YDR297W, strain sur2, stronger effect = lower value 1.01 | locus YDR318W, strain mcm21, stronger effect = lower value 0.981 | locus YDR334W, strain swr1, stronger effect = lower value 1.02 | locus YDR335W, strain msn5, stronger effect = lower value 1.04 | locus YDR388W, stronger effect = lower value 0.995 | locus YDR392W, strain spt3, stronger effect = lower value 1.08 | locus YDR502C, strain sam2, stronger effect = lower value 0.985 | locus YEL003W, strain gim4, stronger effect = lower value 1.01 | locus YEL037C, strain rad23, stronger effect = lower value 1.01 | locus YEL061C, strain CIN8 (second series), stronger effect = lower value 1.02 | locus YEL061C, strain CIN8, stronger effect = lower value 0.993 | locus YER015W, strain faa2, stronger effect = lower value 1.02 | locus YER016W, strain bim1, stronger effect = lower value 1.04 | locus YER110C, stronger effect = lower value 0.974 | locus YER111C, strain swi4, stronger effect = lower value 1.01 | locus YER155C, strain BEM2 (second series), stronger effect = lower value 1.03 | locus YER155C, strain BEM2, stronger effect = lower value 0.998 | locus YER167W, strain BCK2, stronger effect = lower value 0.994 | locus YFR010W, strain ubp6, stronger effect = lower value 1.01 | locus YGL078C, strain dbp3, stronger effect = lower value 0.987 | locus YGL086W, strain mad1, stronger effect = lower value 0.993 | locus YGL167C, strain pmr1, stronger effect = lower value 1.01 | locus YGL173C, strain kem1, stronger effect = lower value 1.01 | locus YGL227W, strain vid30, stronger effect = lower value 1.01 | locus YGL240W, strain doc1, stronger effect = lower value 0.999 | locus YGL248W, strain PDE1, stronger effect = lower value 0.991 | locus YGL253W, strain hxk2, stronger effect = lower value 1.03 | locus YGR078C, strain PAC10, stronger effect = lower value 0.98 | locus YGR135W, strain pre9, stronger effect = lower value 0.986 | locus YGR229C, strain SMI1, stronger effect = lower value 1.02 | locus YGR252W, strain gcn5, stronger effect = lower value 1.15 | locus YHR013C, strain ard1, stronger effect = lower value 1.01 | locus YHR027C, strain rpn1, stronger effect = lower value 1.03 | locus YHR030C, strain SLT2, stronger effect = lower value 0.985 and 0.961 | locus YHR079C, strain IRE1 (second series), stronger effect = lower value 0.985 | locus YHR079C, strain IRE1, stronger effect = lower value 0.962 | locus YHR094C, strain hxt1, stronger effect = lower value 0.964 | locus YHR129C, strain ARP1, stronger effect = lower value 0.987 | locus YHR142W, strain chs7, stronger effect = lower value 1.03 | locus YHR200W, strain rpn10, stronger effect = lower value 0.984 | locus YIL066C, strain RNR3, stronger effect = lower value 0.994 | locus YIL073C, strain SPO22, stronger effect = lower value 0.949 | locus YIL125W, strain kgd1, stronger effect = lower value 0.975 | locus YIR030C, strain dcg1, stronger effect = lower value 0.99 | locus YJL092W, strain hpr5, stronger effect = lower value 1.02 | locus YJL095W, strain BCK1 (second series), stronger effect = lower value 1.03 | locus YJL095W, strain BCK1, stronger effect = lower value 0.982 and 0.975 | locus YJL115W, strain asf1, stronger effect = lower value 1.01 | locus YJL129C, strain trk1, stronger effect = lower value 1.03 | locus YJL134W, strain LCB3, stronger effect = lower value 0.992 | locus YJL154C, strain vps35, stronger effect = lower value 1.01 | locus YJL164C, strain tpk1, stronger effect = lower value 1.01 | locus YJL166W, strain qcr8, stronger effect = lower value 0.996 | locus YJL168C, strain set2, stronger effect = lower value 0.981 | locus YJL187C, strain SWE1 (second series), stronger effect = lower value 0.95 | locus YJL187C, strain SWE1, stronger effect = lower value 1.03 | locus YJR043C, strain POL32, stronger effect = lower value 0.987 | locus YJR066W, strain TOR1, stronger effect = lower value 0.928
